# Inconclusive results are not listed. Calls of active or inactive are those of the source. The calls were made as follows: active = hit-call score of the fitted dose curve at least 0.9, where 1 is the maximum; inconclusive = response in the unintended direction; inactive = score below 0.9.
# Assay: CCTE_Shafer_MEA_acute_AB: CCTE's Alamar Blue Assay for Cytotoxicity in the Neural Acute Assay, Shafer Lab (AID 2284069);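 also: active compounds lower the viability signal compared with DMSO wells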
# Procedure: CCTE_Shafer_MEA_acute assay is conducted using Axion Biosystems 48 well microelectrode array (MEA) plates and Maestro recording system. Each well of the MEA plate contains a grid of 16 microelectrodes embedded in the culture surface. Electrically active cells, such as neurons, can be cultured over the electrodes, and electrical activity in these cells can be recorded extracellularly. The spontaneous firing of neurons is captured from each electrode on a microsecond timescale providing both temporally and spatially precise data. […] The CCTE_Shafer_MEA_acute assay uses primary cultures of rat cortical neurons. As these cultures mature over time, neural networks develop functional activity and form cohesive networks in which electrical activity can be highly coordinated. Baseline 40-minute recordings are made on days post-plating 13 or 15, followed by a secondary 40-minute recording after chemical exposure.CCTE_Shafer_MEA_acute_AB is a component of the CCTE_Shafer_MEA_acute assay. It measures the resazurin reduction using fluorescence.Data from the assay component CCTE_Shafer_MEA_acute_AB was analyzed into 1 assay endpoint. This assay endpoint, CCTE_Shafer_MEA_acute_AB, was analyzed in the positive analysis fitting direction relative to DMSO as the negative control and baseline of activity. Using a type of viability reporter, loss-of-signal activity can be used to understand cell viability.
# Metabolic activity was determined using the CellTiter Blue (CTB) assay (Promega Cat. #8081), following the manufacturer's instructions with the following modifications. Following the removal of the 50 uL sample for the LDH assay, 450 uL of media was removed from each well and replaced with 200 uL of fresh media containing a 1:6 dilution of CTB reagent for the determination of metabolic activity. Fluorescence was measured in a Fluorostar Optima fluorimeter using an excitation wavelength of 544 nm and an emission wavelength of 590 nm.
row,SMILES,outcome
1,CCC(C)(C)c1ccc(O)cc1,inactive
2,CCOP(=S)(Oc1ccc([N+](=O)[O-])cc1)c1ccccc1 (stereo not given),inactive
3,COCCOCCO,inactive
4,c1ccc2c(c1)Nc1ccccc1S2,inactive
5,[N-]=[N+]=[N-],inactive
6,ClC1=C(Cl)C2(Cl)C3C(Cl)C(Cl)CC3C1(Cl)C2(Cl)Cl (stereo not given),inactive
7,O=C(O)C1C(C(=O)O)C2(Cl)C(Cl)=C(Cl)C1(Cl)C2(Cl)Cl (stereo not given),inactive
8,CCC1(c2ccccc2)C(=O)N=C(O)NC1=O (stereo not given),inactive
9,ClC(Cl)(Cl)c1ccccc1,inactive
10,CC(Cl)(Cl)C(=O)O,inactive

# From PubChem BioAssay (EPA / NIEHS)
